Screening results: PubChem BioAssay, several laboratories
CYP2C19 act = cytochrome P450 2C19 (human) activation | P33261 | activation factor at 5 µM | 96,000 tested, under 10 active | recombinant CYP2C19, luciferin-H EGE luminescence; hits give high values; 0 = fully inhibited enzyme, 1 = untreated enzyme | AID 1025;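 active = activation factor of at least 2 at 5 µM in the primary screen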;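 also: 0 = wells with 2.5 mM tranylcypromine and 1 = vehicle-only wells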
Cav3 T inh = blocks human Cav3.2 T-type calcium channel. O95180. Cav3.2-expressing cells, Fluo-4 calcium fluorescence FDSS; hits give low values. 100,000 tested, 4% active. B-score at 10 µM;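 active = single-dose well whose peak fluorescence ratio is a statistical outlier from its plate by either plate-standardised score or position-corrected B-score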
CYP2C19 inh = inhibitors of human CYP2C19; P33261; inhibition, % at 5 µM; AID 778; CYP2C19 Supersomes, luciferin-H EGE luminescence, 30 min; 96,000 tested, 21% active;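 active = CYP2C19 inhibition above a set limit at 5 µM in the primary screen, cut at about 50% in these data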;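 also: plate controls were negative control wells for no effect and 2.5 mM tranylcypromine positive control for full effect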
CYP2C9 inh = inhibitors of human CYP2C9 | P11712 | CYP2C9 Supersomes, luciferin-H conversion, luminescence | inhibition, % at 5 µM | 96,000 tested, 20% active | AID 777;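 active = blocking of liver enzyme CYP2C9 beyond about 50% at 5 µM, limit read from the data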
PTK2B oligo ant = Pyk2 (human) oligomerization antagonism; Q293 cells, Pyk2 FERM NanoBiT luminescence; hits give low values; z-score (the deposit names both 25 µM and 10 µM); 99,000 tested, 0.83% active; AID 1347419;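 active = Z-score of -3 or lower, scaled per plate to the spread of control and sample wells; inactive = z-score above -3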;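 also: negative z-score means lost luminescence so less FERM oligomerization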
CYP2C9 activ = activators of human CYP2C9; P11712; recombinant CYP2C9, luciferin-H conversion, luminescence; hits give high values; factor 1 = untreated enzyme, 0 = blocked; activation factor at 5 µM; 96,000 tested, 1.4% active;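 active = activation factor of 2 or more for CYP2C9 at a 5 µM dose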;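 also: 0 = sulfaphenazole-blocked wells and 1 = vehicle-only wells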
Numbers without * were called inactive. Compounds with a hit are over-represented: about 27% of the library has one in this group of screens.

Screening CCSc1ccccc1C(=O)N1CCN(Cc2ccc3c(c2)OCO3)CC1 returned CYP2C19 act 0.9, Cav3 T inh -0.35, CYP2C19 inh 12, CYP2C9 inh 3, PTK2B oligo ant 0.42 and CYP2C9 activ 1.
Screening Cc1cnc(Nc2nc3ccccc3o2)nc1C(=O)Nc1cccc(C(F)(F)F)c1 returned CYP2C19 act 1, Cav3 T inh -6.1*, CYP2C19 inh 3, CYP2C9 inh 18, PTK2B oligo ant -0.09 and CYP2C9 activ 0.8.
Screening COc1ccccc1C(OC(=O)c1cccs1)C(=O)NCC1CCCO1 (stereo unspecified) returned CYP2C19 act 0.6, Cav3 T inh -0.11, CYP2C19 inh 42, CYP2C9 inh 20, PTK2B oligo ant -0.14 and CYP2C9 activ 0.8.
CCOc1cc(/C=N/NC(N)=O)cc(Br)c1OCC(=O)Nc1ccccc1C was read as CYP2C19 act 0.4, Cav3 T inh -1.4, CYP2C19 inh 59*, CYP2C9 inh 82*, PTK2B oligo ant -2.6 and CYP2C9 activ 0.2.
`COc1ccccc1C/C(N)=N/OC(=O)c1cccc([N+](=O)[O-])c1` gave CYP2C19 act 0.9, Cav3 T inh 0.15, CYP2C19 inh 9, CYP2C9 inh -142, PTK2B oligo ant -0.75 and CYP2C9 activ 2.4*.
For O=C(c1ccco1)N1CCN(C(=O)C2CCN(S(=O)(=O)Cc3ccccc3)CC2)CC1 the results were CYP2C19 act 0.9, Cav3 T inh -0.47, CYP2C19 inh 14, CYP2C9 inh 13, PTK2B oligo ant 0.49 and CYP2C9 activ 0.9.
`Cc1ccc2cc(C(c3nnnn3CC3CCCO3)N3CCc4ccccc4C3)c(=O)[nH]c2c1` (stereo unspecified) gave CYP2C19 act 0.6, Cav3 T inh 0.047, CYP2C19 inh 42, CYP2C9 inh 71*, PTK2B oligo ant 0.92 and CYP2C9 activ 0.3.
For COc1ccc2c(CC#N)c[nH]c2c1 the results were CYP2C19 act 0.8, Cav3 T inh -0.35, CYP2C19 inh 20, CYP2C9 inh -10, PTK2B oligo ant -0.33 and CYP2C9 activ 1.1.
`Brc1cccc(/C=N\n2cnnc2)c1` gave CYP2C19 act 0.6, Cav3 T inh -0.39, CYP2C19 inh 38, CYP2C9 inh 8, PTK2B oligo ant 1.7 and CYP2C9 activ 0.9.
`Cc1ccc(NC(=O)c2ccc(NS(=O)(=O)c3c(C)noc3C)cc2)cc1C` gave CYP2C19 act 0.9, Cav3 T inh -2.5, CYP2C19 inh 8, CYP2C9 inh 79*, PTK2B oligo ant -0.01 and CYP2C9 activ 0.2.
Screening CCOc1ccccc1NC(=O)CSc1nnc(Cn2c(=O)sc3ccccc32)n1C returned Cav3 T inh -0.63.
For CC(Oc1ccc(NC(=O)c2ccco2)cc1)C(=O)N1c2ccccc2CC1C (stereo unspecified) the results were CYP2C19 act 0.7, Cav3 T inh -1.8, CYP2C19 inh 33, CYP2C9 inh 51*, PTK2B oligo ant -0.31 and CYP2C9 activ 0.5.
`O=C(Nc1ncc(Cc2cccc(Cl)c2)s1)c1cccs1` gave CYP2C19 act 0.7, Cav3 T inh -3.3, CYP2C19 inh 26, CYP2C9 inh 49, PTK2B oligo ant -1.7 and CYP2C9 activ 0.5.
O=C(c1ccncc1)N(Cc1ccco1)Cc1cc2ccccc2[nH]c1=O was read as CYP2C19 act 0, Cav3 T inh 0.46, CYP2C19 inh 99*, CYP2C9 inh 93*, PTK2B oligo ant -0.21 and CYP2C9 activ 0.1.
Screening COc1cccc(CNS(=O)(=O)/C=C/c2ccc3c(c2)OCO3)c1 returned CYP2C19 act 0, Cav3 T inh -3.4, CYP2C19 inh 99*, CYP2C9 inh 69*, PTK2B oligo ant 1.6 and CYP2C9 activ 0.3.
CCCN1C(=O)C(Cc2nc3ccccc3c(=O)n2C)c2ccccc21 (stereo unspecified) was read as CYP2C19 act 0.5, CYP2C19 inh 48, CYP2C9 inh 28, PTK2B oligo ant -0.79 and CYP2C9 activ 0.7.
CC(C)C1Oc2ccccc2N(CC(=O)N(Cc2ccncc2)Cc2ccco2)C1=O (stereo unspecified) was read as Cav3 T inh -0.79 and PTK2B oligo ant -0.36.
Screening O=C(COC(=O)CCCSc1nc2ccccc2[nH]1)NC(=O)NC1CCCC1 returned CYP2C19 act 0.9, Cav3 T inh -0.47, CYP2C19 inh 13, CYP2C9 inh -52, PTK2B oligo ant 1.6 and CYP2C9 activ 1.5.
Screening CC(N=C(NC#N)Nc1ccncc1)C(C)(C)C (stereo unspecified) returned Cav3 T inh 1.4.
O=C1/C(=N/n2cnnc2)c2ccccc2N1Cc1ccccc1 was read as CYP2C19 act 0.4, Cav3 T inh -0.56, CYP2C19 inh 63*, CYP2C9 inh 26 and CYP2C9 activ 0.7.
`O=S(=O)(/C=C/c1ccccc1)N1CCN(c2cccc(Cl)c2)CC1` gave CYP2C19 act 0.1, Cav3 T inh 0.056, CYP2C19 inh 93*, CYP2C9 inh 76*, PTK2B oligo ant -1.2 and CYP2C9 activ 0.2.
COc1ccc(OC)c2[nH]c(=O)c(CCNC(=O)c3ccc(S(=O)(=O)N4CCCC4)cc3)cc12 was read as CYP2C19 act 0.6, CYP2C19 inh 44, CYP2C9 inh 62*, PTK2B oligo ant 0.81 and CYP2C9 activ 0.4.
`O=C(NC1CCCCC1)C(c1ccc(F)cc1)N(Cc1ccc2c(c1)OCO2)C(=O)c1cnsn1` (stereo unspecified) gave Cav3 T inh -0.2 and PTK2B oligo ant -1.6.
`Cc1cc(C)n(-c2ccc(C(=O)OCC(=O)Nc3ccc(Cl)c(S(=O)(=O)N(C)C)c3)cc2)n1` gave CYP2C19 act 0.2, Cav3 T inh -3.6, CYP2C19 inh 83*, CYP2C9 inh -69, PTK2B oligo ant 0.43 and CYP2C9 activ 1.7.
For Cc1ccc(N2C(=O)CC(Sc3ncn[nH]3)C2=O)cc1C (stereo unspecified) the results were CYP2C19 act 0.7, Cav3 T inh 1.5, CYP2C19 inh 26, CYP2C9 inh 15, PTK2B oligo ant 0.77 and CYP2C9 activ 0.9.
For O=C(COC(=O)Cc1ccsc1)NCC1CCCCC1 the results were CYP2C19 act 0.4, Cav3 T inh 1.1, CYP2C19 inh 57*, CYP2C9 inh 8, PTK2B oligo ant -0.19 and CYP2C9 activ 0.9.
Screening CCn1c(CNc2ccc(Cl)cc2)nnc1SCc1ccccc1 returned CYP2C19 act 0.3, Cav3 T inh -8.5*, CYP2C19 inh 66*, CYP2C9 inh 77*, PTK2B oligo ant 0.54 and CYP2C9 activ 0.2.
Screening CC(C)CCNC(=O)NC(=O)COc1ccccc1C#N returned CYP2C19 act 0.3, Cav3 T inh -0.45, CYP2C19 inh 75*, CYP2C9 inh 48, PTK2B oligo ant -0.05 and CYP2C9 activ 0.5.
